Records with an inconclusive call do not appear. Unmarked numbers belong to inactive results. The source made the active and inactive calls. Calls come from the whole dose curve; as a rule, active = well fitted curve in the direction sought with a large enough effect; inconclusive = small, poorly fitted or top-dose-only effect, or another doubt; inactive = no such curve, though single readings can be large; an effect the other way counts as inactive or inconclusive.
How the values were obtained:
[1] = BET inhibitor-based combinations targeting novel dependencies in MECOM-rearranged (r) AML: SET-2 cell line (AID 2202231); settings: SET-2 AML cells viability, CellTiter-Glo luminescence, 48 h; viability: stronger effect = lower value, concentration not given here; note: nearly all actives have a fitted effect of over 35% in size;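 for viability: plate controls were DMSO treated cells for no effect and wells without cells for full effect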
Method in brief: (§1)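 Cells were plated at 500 per well and exposed to an 11-point dose series of each drug for 48 hr. Viability was measured by CellTiter-Glo luminescence, normalized to DMSO and empty-well controls, and summarized as AUC and per-cell-line Z-AUC.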

[2] = BET inhibitor-based combinations targeting novel dependencies in MECOM-rearranged (r) AML: OCI-AML3 cell line (AID 2202232); settings: Potency: OCI-AML3 viability; note: nearly all actives have a fitted effect of over 35% in size
Method in brief: as §1

[3] = BET inhibitor-based combinations targeting novel dependencies in MECOM-rearranged (r) AML: UCSD-AML1 cell line (AID 2202235); note: nearly all actives have a fitted effect of over 40% in size
Method in brief: (§2)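 Activity is given as area under the curve and as Z-AUC, mean-centred within each cell line. It comes from 11-point dose curves normalized to DMSO and empty wells. CellTiter-Glo luminescence was read after 48 hr drug exposure of 500 cells/well.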

[4] = BET inhibitor-based combinations targeting novel dependencies in MECOM-rearranged (r) AML: AML-191 cell line (AID 2202236; note: nearly all actives have a fitted effect of over 35% in size)
Method in brief: as §1

[5] = BET inhibitor-based combinations targeting novel dependencies in MECOM-rearranged (r) AML: AML-194 cell line (AID 2202237; note: nearly all actives have a fitted effect of over 40% in size)
Method in brief: as §1

[6] = BET inhibitor-based combinations targeting novel dependencies in MECOM-rearranged (r) AML: MV-4-11 cell line (AID 2202233); note: nearly all actives have a fitted effect of over 45% in size
Method in brief: as §2

[7] = BET inhibitor-based combinations targeting novel dependencies in MECOM-rearranged (r) AML: HNT-34 cell line (AID 2202234); note: nearly all actives have a fitted effect of over 35% in size
Method in brief: as §2
Potency is the fitted concentration of half-maximal effect.

CNS(=O)(=O)Nc1nccc(Cc2c(C)c3ccc(Oc4ncccn4)cc3oc2=O)c1F
Potency [1]: 3720 nM (active) | Potency [2]: 33.2 nM (active) | Potency [3]: 525 nM (active)

C[C@@H]1COCCN1c1cc(-c2ccnn2C)c2ccnc(-c3ccn[nH]3)c2n1
Potency [1]: 83.3 nM (active) | Potency [2]: 52.5 nM (active) | Potency [3]: 66.1 nM (active) | Potency [4]: 296 nM (active) | Potency [5]: 332 nM (active)

c1ccc2c(-c3cnn4cc(-c5ccc(OCCN6CCOCC6)cc5)cnc34)ccnc2c1
Potency [1]: 12900 nM (active) | Potency [6]: 4560 nM (active)

Clc1ccc(CCC(Cn2ccnc2)Sc2c(Cl)cccc2Cl)cc1 (centres undefined)
viability [1]: 81.3% | Potency [2]: inactive | Potency [3]: inactive | Potency [5]: inactive

CC[C@H](Nc1ncnc2nc[nH]c12)c1oc2ccccc2c(=O)c1-c1cccc(F)c1
viability [1]: 93.4% | Potency [6]: 6610 nM (active)

CNCCN(C)Cc1cn[nH]c1-c1ccc(OC2CC(OCCC3CCOCC3)C2)cc1 (centres undefined)
viability [1]: 95.3% | Potency [6]: 20900 nM (active)

COc1ncc(Nc2ncc(C(C)N3CCN(S(C)(=O)=O)CC3)cc2-c2nc(C)nc(N)n2)cc1F (centres undefined)
viability [1]: 73.4% | Potency [2]: 662 nM (active) | Potency [5]: inactive

Cc1cc(C)cc(Oc2ccc(CNC(=O)[C@H](C)N)cc2C)c1
viability [1]: 109% | Potency [6]: 18600 nM (active)

COc1ccc(-c2nc(N3CCOCC3)c3sc(CN(C)c4ncc(C(=O)NO)cn4)cc3n2)cn1
Potency [1]: 29.5 nM (active) | Potency [6]: 23.5 nM (active) | Potency [7]: 41.7 nM (active) | Potency [3]: 29.5 nM (active) | Potency [4]: 46.8 nM (active)

O=C(O)/C=C/c1ccc(Cn2ccnc2)cc1
viability [1]: 125% | Potency [6]: inactive | Potency [7]: inactive | Potency [3]: inactive | Potency [4]: inactive | Potency [5]: inactive

Source: PubChem BioAssay (NCATS)
